Compound activity deposited in PubChem by National Center for Advancing Translational Sciences (NCATS).
miR-21 act: qHTS Assay for Modulators of miRNAs and/orActivators of miR-21; HeLa miR-21 FLuc reporter, luciferase, 48 h; Potency, µM (doses to about 38.3 µM), for inactives: top-dose activity change, positive = activation, usual class: activators; 340,000 tested, under 10 active; AID 2288, 2010;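 note: % of control where 0% means no effect; miR-21 action dims this reporter so a rising signal means less miR-21 action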
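HeLa cells endogenously expressing miR-21, stably carrying CMV-driven firefly luciferase with a downstream miR-21 binding site, 2000 cells/well. Titrations up to approximately 40 uM, 48 hours; luciferase luminescence read.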
ALOX12 inh: Primary qHTS assay for inhibitors of human arachidonate 12S-lipoxygenase (ALOX12): Round 2; actives 1.1% (n = 580,000); Potency, µM (series often up to 108 µM), inactives show top-dose activity change, negative = inhibition, actives largely listed as inhibitors; AID 1671190, 2021; Polyunsaturated fatty acid lipoxygenase ALOX12 (Homo sapiens), P18054; purified 12hLO, xylenol orange hydroperoxide absorbance; note: potency is the fitted concentration of half-maximal effect; % is set by controls: 0 for no effect and ±100 for the full control effect
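Purified human 12hLO at 150 nM in 25 mM Hepes, 0.01% Triton X-100, pH 7.0, preincubated 15 min at room temperature with compound. Reaction started with 40 uM arachidonic acid, 30 min at room temperature. Hydroperoxide measured by Fe-xylenol orange, 573/405 nm absorbance ratio.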
ERG Ets-DNA blk: qHTS for Small Molecule Inhibitors of the ERG Ets/DNA interaction. AID 624246, 2012. actives 0.028% (n = 370,000). Potency, µM (titrated, usually from 76.9 µM), without a hit: top-dose FP activity, negative = inhibition, most hits filed as inhibitors. fluorescence polarization, His-ERG Ets domain / labelled DNA; active = well fitted inhibition curve with a large enough effect in the polarisation, with a control signal flat; inconclusive = small, poorly fitted or top-dose-only effect, or effect the other way, or a change in a side signal; inactive = no such curve, though single readings can be large or run the other way; the % refers to the polarisation;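 note: polarization taken with two DNA probes labelled with fluorescein and Texas red; potency is the fitted concentration of half-maximal effect; % of control where 0% means no effect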
Target sequence (P11308 whole entry, looked up, the tested form may be a part): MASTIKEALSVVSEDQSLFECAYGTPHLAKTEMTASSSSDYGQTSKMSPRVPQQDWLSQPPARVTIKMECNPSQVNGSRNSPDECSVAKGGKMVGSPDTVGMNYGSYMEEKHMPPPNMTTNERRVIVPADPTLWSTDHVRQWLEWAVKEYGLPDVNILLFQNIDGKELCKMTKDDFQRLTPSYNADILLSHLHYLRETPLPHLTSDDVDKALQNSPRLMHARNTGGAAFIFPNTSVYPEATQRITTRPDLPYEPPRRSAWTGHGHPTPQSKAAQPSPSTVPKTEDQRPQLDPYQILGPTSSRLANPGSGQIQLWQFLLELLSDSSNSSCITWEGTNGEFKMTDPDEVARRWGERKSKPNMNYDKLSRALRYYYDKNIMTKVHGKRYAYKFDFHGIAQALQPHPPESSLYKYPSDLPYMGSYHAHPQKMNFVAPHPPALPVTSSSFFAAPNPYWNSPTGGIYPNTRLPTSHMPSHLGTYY
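His-tagged ERG Ets domain (1 uM in the protein solution; 300mM KCl, 50mM Tris-HCl, 1mM EDTA, 1mM DTT, pH 7.5) received compound, then a probe mix of 5 nM fluorescein-DNA and 100nM Texas-615-DNA. Fluorescence polarization was read for both dyes.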
Giardia killer: Small Molecules that selectively kill Giardia lamblia: qHTS; actives 0.15% (n = 340,000); Giardia lamblia trophozoite viability; activity change, % at 7.66 µM, hits read low; AID 540267, 2011; in the data active = activity change below about -80%; inconclusive = between about -30% and that limit;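 note: parasites exposed to compound for two days anaerobically before the ATP read; % is set by controls: 0 for no effect and ±100 for the full control effect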
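Compounds were tested on trophozoites seeded at 100 cells/well and held 48 hrs at 37 deg C anaerobically. An ATP-based luminescent kit measured the remaining live cells.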
PTHR1 ag: qHTS for PTHR1 Agonists: Primary Screen; Parathyroid hormone/parathyroid hormone-related peptide receptor (Homo sapiens), Q03431; Potency, µM (series often up to 115 µM), for the others: top-dose activation, hits mostly activators; actives 0.075% (n = 410,000); HEK293 GP2 PTHR1 cells, GloSensor cAMP luminescence, 1 h; note: potency is the fitted concentration of half-maximal effect; nearly all actives have a fitted effect of over 55% in size
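HEK-293-derived GP2 cells expressing PTHR1 and a GloSensor cAMP reporter, 3,000/well, plated overnight, given luciferin plus IBMX (each 0.5 mM as added) for 1 h at 37 °C, then compound for 1 h at 37 °C. Luminescence was read after 15 min at room temperature.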
PINK1 expr mod: A Quantitative High throughput Screen to Identify Chemical Modulators of PINK1 Expression | PINK1 immunofluorescence, high-content cytometry, 24 h | Potency, µM (series often up to 76.6 µM), for the others: at the top dose activation (PINK1 increase), usual class: activators | actives 0.2% (n = 410,000); active = well fitted activation curve with a large enough effect; inconclusive = small, poorly fitted or top-dose-only effect; cell line not stated here; note: potency is the fitted concentration of half-maximal effect; % of control where 0% means no effect; nearly all actives have a fitted effect of over 65% in size
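Readout is PINK1 immunofluorescence, quantified alongside mitochondrial, cell and nuclear markers by laser-scanning microplate cytometry. Cells from a stable line were exposed to compound titrations (5 concentrations) for 24 hours, with CCCP controls.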
Starred values were filed as active, the others as inactive; i = inactive; ? = inconclusive; · = no result shown; [ ] = another dose, or the depositor's remark. The list is not random: actives were taken first. Their share in the collection is about 1.3%. Unless noted, calls come from the whole dose curve; as a rule, active = well fitted curve in the direction sought with a large enough effect; inconclusive = small, poorly fitted or top-dose-only effect, or another doubt; inactive = no such curve, though single readings can be large; an effect the other way counts as inactive or inconclusive.

SMILES	miR-21 act	ALOX12 inh	ERG Ets-DNA blk	Giardia killer	PTHR1 ag	PINK1 expr mod
Cc1ccc(S(=O)(=O)/N=C2/NC(=O)/C(=C\c3ccccc3)S2)cc1	·	39.8µM*	-9.9%	-10.0	i	?
O=C1NC(=NC2CCCCC2)C2(CCN(Cc3ccc(F)cc3)CC2)N1c1cccnc1	·	9.1%[6.33 µM]	·	·	·	·
CCN(CC)C(=O)CSc1nnc2cc(C)c3ccccc3n12	-11.3%	-1.3%	3.5%	8.3	-25.6%	1.7%
COc1ccccc1CNC(=O)c1ccc(N2CCCC2)c(NC(=O)NCCC(C)C)c1	-4.6%	-6.1%	-2.4%	·	-27.8%	-0.8%
CCCCCCCNC(=O)C1(CC2CC(c3cccc(Br)c3)=NO2)CCN(C(=O)CCCCCBr)CC1 (stereo not given)	·	39.8µM*	-1.4%	9.5	-29.0%	-0.3%
O=c1[nH]c2c(s1)C(c1ccc(O)cc1)C1C3CCC(C3)C1S2 (stereo not given)	4.0%	44.7µM*	-3.3%	2.7	i	8.6%
Cc1nc(C)c(-c2csc(Nc3ccc(C(=O)O)c(O)c3)n2)s1	-3.4%	-13.1%	8.0%	9.3	-63.9%	-0.3%
CCc1ccc(/C=C/C(=O)C2C(=O)c3ccccc3C2=O)cc1	-4.6%	?	·	-81.7*	-87.2%	-3.2%[38.3 µM]
N#C/C(=N\Nc1cccc([N+](=O)[O-])c1)C(=O)c1ccc(Br)cc1	19.8%	39.8µM*	1.2%	5.6	-35.7%	4.47µM*
COc1ccc(NC(=S)Nc2ccc(C)c(S(=O)(=O)N3CCCCC3)c2)cc1	17.9%	·	·	·	·	·
CCN(Cc1ccccc1)S(=O)(=O)c1cc(C(=O)Nc2cc(Cl)cc(Cl)c2)ccc1F	?	-29.2%	2.8%	·	-42.4%	44.7µM*
O=C(CSc1nc2ccccc2c(=O)n1Cc1ccccc1)NCc1ccco1	-1.3%	-9.0%	-5.0%	-8.2	-5.3%[57.5 µM]	5.62µM*
Cc1ccc(S(=O)(=O)N2CCN(CCNC(=O)c3cccc(C(F)(F)F)c3)CC2)cc1	·	28.2µM*	·	·	·	·
Cc1cc(-c2nnco2)c(C)n1-c1ccc(F)cc1	-43.0%	12.2%	·	4.2	7.08µM*	-2.3%[38.3 µM]
Cc1ccc(/C=C2\S/C(=N/S(=O)(=O)c3cccs3)NC2=O)cc1	-14.6%	28.2µM*	-5.4%	-3.3	i	2.1%
Cc1cc(C)nc(NN2C(=O)/C(=C/c3ccccc3)SC2=S)n1	1.4%	-5.2%	4.9%	1.4	i	10µM*
O=C(CCC(=O)Nc1ccccc1)NCCO	-8.8%	334.0%	-5.1%	-8.2	i	-1.2%
S=C(NCCc1ccccc1)Nc1ccc(Sc2ccc(Br)cc2)cc1	·	35.5µM*	·	·	·	·
COc1ccc2nc(COC(=O)c3cccc([N+](=O)[O-])c3)c(C(C)=O)[n+]([O-])c2c1	-0.7%	0.0%	-0.3%	?	-40.5%	0.3%
CC(=O)O[C@H]1C[C@@H]2CC[C@@]1(C)C2(C)C	·	-0.9%[176 µM]	·	·	·	·
CC1=NN(C(=O)COc2ccccc2)C(O)(c2ccccc2)C1 (stereo not given)	-11.1%	-16.5%	-5.3%	-1.3	-5.4%	0.5%
CC1(C)CC(=O)C(C2C3=C(CC(C)(C)CC3=O)Oc3c(Br)cc(Br)cc32)=C(O)C1 (stereo not given)	-3.7%	?	-0.4%	0.0	-36.5%	22.4µM*
CC(C(=O)NCc1cccc(Br)c1)n1ncn2cccc2c1=O (stereo not given)	27.2%	-3.8%	3.1%	·	?	-0.7%
COc1ccc(Cl)cc1Nc1nc2ccc(C)cc2n2cnnc12	1.4%	1.9%	-2.6%	-12.4	-22.6%	8.6%
Cc1cc(-c2nsc(=O)o2)c(S(C)(=O)=O)s1	-0.5%	8.91µM*	3.0%	7.1	i	·
SMILES	miR-21 act	ALOX12 inh	ERG Ets-DNA blk	Giardia killer	PTHR1 ag	PINK1 expr mod
O=C(Cn1nnc(-c2ccc3c(c2)OCO3)n1)Nc1ccccc1C(=O)O	-69.5%	22.4µM*	43.5%	-7.9	-26.3%	-1.1%
O=c1c(-c2ccc([N+](=O)[O-])cc2)coc2c(O)c(O)ccc12	-13.1%	6.31µM*	0.6%	-0.8	i	-2.4%
CCN(CC)C(=O)Cn1cc(/C=C(\C#N)C(=O)NC2CC2)c2ccccc21	0.6%	?	-3.8%	-5.8	i	0.0%
Cc1ccc(NCc2ccc(O)c3ncccc23)cc1C	-26.6%	?	-2.1%	0.6	i	?
Cc1cc(N/N=C/c2ccc(N(C)C)cc2)nc(NCc2ccccc2)n1	3.4%	-7.6%	-0.3%	-9.6	-45.4%	5.0%
O=C(COC(=O)c1cc([N+](=O)[O-])ccc1Cl)c1cc2ccccc2o1	·	39.8µM*	·	·	·	·
CCCCCCCCCCCCCCCC(O)C[N+](C)(C)CCO (stereo not given)	·	15.8µM*	·	-6.3	i	-1.7%
Cc1noc(C)c1CSCC(=O)OCc1nc2ccccc2c(=O)n1CC#N	0.3%	-14.3%	-3.2%	-11.8	-0.5%[57.5 µM]	?
Clc1ccc(N/N=C/c2ccncc2)cc1Cl	-69.4%	?	-4.2%	-1.7	i	-1.4%
S=C(NCc1ccncc1)Nc1ccc(Br)cc1	23.6%	?	-4.5%	-3.0	-58.5%	2.4%
CN(C)S(=O)(=O)c1cc(C(=O)OCCn2cnc3c2c(=O)n(C)c(=O)n3C)ccc1Cl	-0.3%	3.2%	12.1%	3.2	-13.3%	0.4%
COc1cc2c(cc1OC)C(c1ccc(-c3ccc(Cl)cc3Cl)o1)=NCC2	26.1%	?	-0.2%	-2.3	-31.0%	3.7%
O=C1S/C(=C/c2ccc(N3CCOCC3)o2)C(=O)N1Cc1c(F)cccc1Cl	-3.4%	28.2µM*	16.5%	-4.9	i	?
Cc1ccnc(NC(=O)c2ccc(OCC3CCCO3)cc2)c1 (stereo not given)	·	-27.7%	8.5%	-84.5*	-7.9%	5.0%
CCC(=O)N1CCc2cc(Br)cc(S(=O)(=O)CCC(=O)NCC3CCCO3)c21 (stereo not given)	1.2%	0.0%	-2.2%	2.9	-4.8%	1.6%
COc1ccc(CNc2ccnc(-c3cccnc3)n2)c(OC)c1	·	44.7µM*	·	·	·	-0.5%
O=C(CSc1ncc(-c2ccc(Cl)cc2)o1)Nc1ccc(Cl)cc1	·	-3.9%	·	·	·	·
S=c1[nH]nc(-c2cccs2)n1C1CCCCC1	-1.5%	?	-10.0%	?	-15.4%	-0.9%
Cc1ccc(C2=NN(C(=O)Cn3nnc(-c4ccc(C(N)=O)cc4)n3)C(c3ccco3)C2)cc1 (stereo not given)	·	28.2µM*	·	·	·	·
